Experimental data from publication PMC10726135, “HNF4α isoforms regulate the circadian balance between carbohydrate and lipid metabolism in the liver”.
Over roughly 18,000 sequences, “log2 normalized intensity” has its median near 0.39; the highest 2% begin near 6.6. For the sample, the highest values were picked, then their nearest neighbours and some sequences at random.

target: T1, HNF4alpha2 (COS-7 nuclear extract) (Homo sapiens, UniProt P41235 1-474); assay: protein-binding microarray; COS-7 nuclear extract on double-stranded Agilent 4x180k PBM; binding buffer, salt, pH and temperature not given in the material; high values mean tight binding; conditions: chain copies: 2; label: 3' end of strand 1 on the slide; dsDNA, one strand shown
T1 sequence: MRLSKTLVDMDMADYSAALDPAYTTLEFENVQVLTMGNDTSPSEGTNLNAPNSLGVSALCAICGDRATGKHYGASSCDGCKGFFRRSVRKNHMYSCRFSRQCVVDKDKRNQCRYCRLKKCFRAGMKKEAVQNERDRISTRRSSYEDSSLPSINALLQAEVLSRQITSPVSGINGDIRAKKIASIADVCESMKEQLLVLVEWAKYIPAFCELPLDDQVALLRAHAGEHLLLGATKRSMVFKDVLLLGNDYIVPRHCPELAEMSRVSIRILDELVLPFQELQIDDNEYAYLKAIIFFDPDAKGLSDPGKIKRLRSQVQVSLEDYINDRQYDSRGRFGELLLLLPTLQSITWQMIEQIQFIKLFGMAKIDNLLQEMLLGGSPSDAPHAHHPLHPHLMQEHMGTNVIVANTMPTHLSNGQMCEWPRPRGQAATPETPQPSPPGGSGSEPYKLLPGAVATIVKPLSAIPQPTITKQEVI
Summary of the method: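 Double-stranded oligonucleotides of ~60 nt, representing ~44,000 test sequences in quadruplicate, made up a custom Agilent SurePrint G3 4x180k array. Nuclear extracts from COS-7 cells transiently transfected by CaPO4 with a human HNF4α isoform expression vector were applied, and bound HNF4α was imaged at 2-µm resolution on an Agilent G2565CA scanner. Binding signal refers to the background-corrected, normalized gProcessedSignal output of Agilent software.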

Sequence	binding signal
AAGGTTGGTCTTAGGACCACATGAGTAAACGCCTAGGGAGATTAGAGTATCGGTCGA	-0.756 log2 normalized intensity
CAGCAATCACCTACCCCCAGATTCTCTGTTGCCTAGGGAGATTAGAGTATCGGTCGA	2.35 log2 normalized intensity
GAGGTGTCAGCCACCCCTCCTCCTGGGGGCGCCTAGGGAGATTAGAGTATCGGTCGA	2.64 log2 normalized intensity
GGCAAAACACCCCTTTCACTTCTTCCCCTCGCCTAGGGAGATTAGAGTATCGGTCGA	3.8 log2 normalized intensity
TTTATGACCTTTGACTGCAGAAGATAAGAAGCCTAGGGAGATTAGAGTATCGGTCGA	3.94 log2 normalized intensity
GCCATGGACTGCTGACCTTTGAACCCTGAGGCCTAGGGAGATTAGAGTATCGGTCGA	10.1 log2 normalized intensity
AGAAGTTGGACTTTGTACATTCCAAATACGGCCTAGGGAGATTAGAGTATCGGTCGA	6.88 log2 normalized intensity
AGATGGGGTGAACTTTGGACCACATATAGAGCCTAGGGAGATTAGAGTATCGGTCGA	7.14 log2 normalized intensity
AAGAGACTTTGCCCTTTTTTTCTCTCCCCTGCCTAGGGAGATTAGAGTATCGGTCGA	3.42 log2 normalized intensity
ACAAGCAACCCTCCTCCCTTTGGCCATGAAGCCTAGGGAGATTAGAGTATCGGTCGA	1.54 log2 normalized intensity
GTGAGGGAGGAGACTTTGACCTCTGCTAGGGCCTAGGGAGATTAGAGTATCGGTCGA	5.43 log2 normalized intensity
AGATACAGGTCAGACCCTGGAATTCCAGAAGCCTAGGGAGATTAGAGTATCGGTCGA	-0.969 log2 normalized intensity
TTTTAAGGTCTGGCATTCTTTTTGACCTTTGCCTAGGGAGATTAGAGTATCGGTCGA	7.55 log2 normalized intensity
CCTGTTTGACCTTCGAACCCTTGCCATTTAGCCTAGGGAGATTAGAGTATCGGTCGA	7.04 log2 normalized intensity
TTCCCTCATGATTTAGTAAGTTCAAGAAGAGCCTAGGGAGATTAGAGTATCGGTCGA	0.956 log2 normalized intensity
AGCGGCCTTCCCCTTTTTCTGTAAAGCTTTGCCTAGGGAGATTAGAGTATCGGTCGA	1.21 log2 normalized intensity
AAGAAGAGCTCAGTCACAGCAGTGGACTTTGCCTAGGGAGATTAGAGTATCGGTCGA	6.61 log2 normalized intensity
CAAAGTTCAAGGTCCAGCCTACCCACCCACGCCTAGGGAGATTAGAGTATCGGTCGA	4.66 log2 normalized intensity
TACCTTTCCTGCATTAACATCAACATGGACGCCTAGGGAGATTAGAGTATCGGTCGA	2.1 log2 normalized intensity
CCAGATGATCTTTACCCTGGAATGCTGTTAGCCTAGGGAGATTAGAGTATCGGTCGA	1.33 log2 normalized intensity
TGGTGGGGAATGCTAGGACTCATTCTCCCCGCCTAGGGAGATTAGAGTATCGGTCGA	0.442 log2 normalized intensity

Sequence	binding signal
CAACCAAGTCCATCTGTATTGCCTCCTTTGGCCTAGGGAGATTAGAGTATCGGTCGA	1.08 log2 normalized intensity
GAACTTTGACTTATTTAGTAGTGGCAAGAGGCCTAGGGAGATTAGAGTATCGGTCGA	2.7 log2 normalized intensity
CTATGACCTTTCACCTTTTAGCTTGGCATGGCCTAGGGAGATTAGAGTATCGGTCGA	4.41 log2 normalized intensity
CTATTATGCCTTGACTTCAAATCATACTGAGCCTAGGGAGATTAGAGTATCGGTCGA	0.897 log2 normalized intensity
GACTGTCTTAGGAAAGAACAGGTCAAAGGTGCCTAGGGAGATTAGAGTATCGGTCGA	3.91 log2 normalized intensity
TCTGACCAGGCTGATTTAGCTATTTGACCTGCCTAGGGAGATTAGAGTATCGGTCGA	4.02 log2 normalized intensity
AACTTTGTTTGAGTTCCAAAGTCCATGTTCGCCTAGGGAGATTAGAGTATCGGTCGA	6.61 log2 normalized intensity
TTTGATCCTGATGACTGCAGAGCTTGCTCTGCCTAGGGAGATTAGAGTATCGGTCGA	-0.687 log2 normalized intensity
CTGGTCGACCTCCCCGTCACCCTCCCCGCCGCCTAGGGAGATTAGAGTATCGGTCGA	6 log2 normalized intensity
TCCCTCATTAGTAACTCCAGAGATAAGATAGCCTAGGGAGATTAGAGTATCGGTCGA	0.0683 log2 normalized intensity
TCCCCACCCCCAACTTCCCCAACCCTTGCAGCCTAGGGAGATTAGAGTATCGGTCGA	6.3 log2 normalized intensity
AGAGGACAGAAGAAGGAAAAGGCCTGACCTGCCTAGGGAGATTAGAGTATCGGTCGA	-0.388 log2 normalized intensity
ATCCAGTAGAGGGCATAGCAGATAAGCATTGCCTAGGGAGATTAGAGTATCGGTCGA	-0.984 log2 normalized intensity
GAGCCTGCACGCCTGTTCACATTCCAGTGTGCCTAGGGAGATTAGAGTATCGGTCGA	-0.595 log2 normalized intensity
TGCCATTCTTCCAGTTGTGTGCACAAGAGGGCCTAGGGAGATTAGAGTATCGGTCGA	1.7 log2 normalized intensity
CTTTGTGGCAGGAGGAGCTGTTTGACATCCGCCTAGGGAGATTAGAGTATCGGTCGA	0.0869 log2 normalized intensity
GGACTCTGGAACCATCAGGATTCCAGAGGAGCCTAGGGAGATTAGAGTATCGGTCGA	1.86 log2 normalized intensity
CAAGAGTGACCTTTGCTCCAGTTCCCAATAGCCTAGGGAGATTAGAGTATCGGTCGA	6 log2 normalized intensity
TATCCCTGGAGCCTTAGAAGATGACCTTTTGCCTAGGGAGATTAGAGTATCGGTCGA	5.59 log2 normalized intensity
GGAGAAGTTTTATGGCAGGGTCGGAATGTCGCCTAGGGAGATTAGAGTATCGGTCGA	1.55 log2 normalized intensity
ACCTTTGACCTGGTACTATGACCTTTCACCGCCTAGGGAGATTAGAGTATCGGTCGA	7.01 log2 normalized intensity
